Compound activity: PubChem BioAssay, National Center for Advancing Translational Sciences (NCATS)
IDH1 R132H inh: blocks human mutant IDH1 R132H enzyme. O75874. IDH1-R132H enzyme, NADPH consumption, diaphorase/resazurin fluorescence. Potency, µM (highest dose often 76.6 µM), most hits filed as inhibitors. actives 0.093% (n = 390,000); also: nearly all actives have a fitted effect of over 65% in size
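IDH1-R132H (0.5 ug/mL dispensed) in pH 7.5 Tris buffer was preincubated 30 min with compound, then given a substrate mix of 0.016 mM NADPH and 2 mM alpha-KG for 80 min at room temperature; remaining NADPH was read by diaphorase/resazurin fluorescence.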
GLS inhibitor: inhibitors of human glutaminase (GLS); GLS enzymatic activity, qHTS titration; actives 0.21% (n = 410,000); Potency, µM (series often up to 45.5 µM), usual class: inhibitors
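Enzyme dispensed in phosphate buffer (45 mM, pH 8.2, 0.02% Tween-20), compounds pinned in, then 1 mM L-glutamine solution and the glutamate oxidase–HRP–Amplex Red mix added; fluorescence read immediately and again after 30 min at room temperature.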
TrxR1 substrate: is turned over as a substrate by rat TrxR1; purified TrxR1 substrate turnover, NADPH consumption readout; Potency, µM (top dose mostly 114 µM); actives 0.01% (n = 390,000); also: nearly all actives have a fitted effect of over 50% in size
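Rat TrxR1, dispensed at 90 nM, was prereduced with 400 uM NADPH (final) for 5 min at ~22 deg C, then incubated with compound 15 min before 400 uM selenite. A first-read NADPH fluorescence drop versus no-compound background flagged substrates.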
PKM2 activator: activators of human pyruvate kinase M2 | P14618 | purified PKM2, Kinase-Glo ATP luminescence, activation; response scale: 0% is enzyme alone, no compound | Potency, µM (doses to about 57.5 µM), hits mostly activators | actives 0.34% (n = 260,000) | AID 1631; also: nearly all actives have a fitted effect of over 55% in size
Target sequence (P14618 whole entry, looked up): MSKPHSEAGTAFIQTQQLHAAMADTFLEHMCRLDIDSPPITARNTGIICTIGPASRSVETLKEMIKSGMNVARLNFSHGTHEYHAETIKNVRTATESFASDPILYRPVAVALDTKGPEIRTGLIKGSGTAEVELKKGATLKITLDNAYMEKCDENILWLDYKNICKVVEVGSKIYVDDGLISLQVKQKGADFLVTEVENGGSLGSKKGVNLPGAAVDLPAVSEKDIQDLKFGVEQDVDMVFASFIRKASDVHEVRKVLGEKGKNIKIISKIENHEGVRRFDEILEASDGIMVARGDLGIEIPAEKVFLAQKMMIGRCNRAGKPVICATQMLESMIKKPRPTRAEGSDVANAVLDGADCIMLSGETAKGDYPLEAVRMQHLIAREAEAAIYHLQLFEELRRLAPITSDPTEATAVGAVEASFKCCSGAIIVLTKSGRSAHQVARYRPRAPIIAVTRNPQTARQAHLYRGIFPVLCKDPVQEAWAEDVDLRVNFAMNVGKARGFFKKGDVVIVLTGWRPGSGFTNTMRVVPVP
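hPK-M2, >95% pure; 0.1 mM ADP / 0.5 mM PEP final; imidazole pH7.2 buffer w/ 7 mM MgCl2, 50 mM KCl; 1 h RT; Kinase-Glo lum. Intermediate enzyme activity for dual inhibitor/activator qHTS.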
LDHA block: inhibitors of human lactate dehydrogenase A | activity change, % (values are at about 110 or 230 µM) | purified LDHA, NADH/diaphorase-resazurin fluorescence; active compounds read low | actives 0.15% (n = 480,000) | P00338; in the data active = activity change below about -30%; inconclusive = mostly about -25% to -30%
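Resorufin fluorescence (ex540/em590), read at 0 and 20 min after diaphorase/resazurin addition, reports the NADH left after a 5 min room-temperature reaction of 2 nM human LDH5 with 0.06 mM NADH and 0.2 mM pyruvate.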
rTrxR1 inhibitor: inhibitors of rat thioredoxin reductase 1; recombinant rTrxR1, NADPH fluorescence consumption, selenite substrate; AID 588453; Potency, µM (doses to about 114 µM), hits mostly inhibitors; O89049; actives 1% (n = 390,000); also: nearly all actives have a fitted effect of over 65% in size
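Rat TrxR1 (90 nM in the dispensed reagent) was pre-reduced with 400 uM NADPH for 5 min at room temperature, then incubated with compound for 15 min. After 400 uM selenite was added, NADPH fluorescence (Ex 340/Em 450 nm) was followed for 8 min.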
Resorufin autofl: counter-screen for mutant IDH1 inhibitors: fluorescence interference; shares compounds with IDH1 R132H inh; Resorufin detection reagent fluorescence interference, cell-free; inhibition of signal, % at 51.2 µM; 750 tested, under 10 active; AID 623980
WT IDH1 inh: wild-type IDH1 (human) inhibition counterscreen; WT IDH1 enzyme, NADPH diaphorase/resazurin fluorescence; actives 9% (n = 750); Potency, µM (titrated, usually from 115 µM), actives largely listed as inhibitors; shares compounds with IDH1 R132H inh; AID 623995; also: nearly all actives have a fitted effect of over 55% in size
mIDH1 confirm: mutant IDH1 (human) inhibition, confirmed; shares compounds with IDH1 R132H inh; IDH1 R132H enzyme, NADPH diaphorase/resazurin fluorescence; Potency, µM (highest dose often 76.6 µM), actives largely listed as inhibitors; actives 83% (n = 750); AID 624002; also: nearly all actives have a fitted effect of over 50% in size
Numbers stand for hits; – = inactive; ? = inconclusive; · = not tested or not shown. A selection: hits, their analogues and other compounds. The true share with any hit is near 1.4%. Unless noted, calls follow the shape of the dose curve; as a rule, active = well fitted curve in the direction sought with a large enough effect; inconclusive = small, poorly fitted or top-dose-only effect, or another doubt; inactive = no such curve, though single readings can be large; an effect the other way counts as inactive or inconclusive.

SMILES	IDH1 R132H inh	GLS inhibitor	TrxR1 substrate	PKM2 activator	LDHA block	rTrxR1 inhibitor	Resorufin autofl	WT IDH1 inh	mIDH1 confirm
O=C1CSC2(C(=O)N(Cc3ccccc3)c3ccccc32)N1c1ccc(Cl)cc1 (stereo not given)	?	–	–	·	–	–	–	–	25µM
CCc1ccc(-c2csc3ncn(CC)c(=O)c23)cc1	–	–	–	–	–	–	·	·	·
O=C1/C(=C/c2ccncc2)Oc2cc(OS(=O)(=O)c3ccccc3)ccc21	46µM	?	–	–	–	–	–	?	16µM
CCOC(=O)c1cnc(SCc2nc(-c3ccccc3C)oc2C)nc1N	·	·	·	·	–	·	·	·	·
COc1cccc(OC)c1C(=O)Oc1ccc2c(c1)O/C(=C\c1ccncc1)C2=O	?	–	–	–	–	–	–	–	20µM
CC/C(=C\C1CCCCC1)C(NP(=O)(c1ccccc1)c1ccccc1)c1ccccc1 (stereo not given)	28µM	–	–	–	–	–	–	–	22µM
O=C(c1ccc(Cl)cc1)c1c[nH]c(C(=O)C(Cl)(Cl)Cl)c1	?	–	–	–	–	–	–	–	25µM
Brc1ccc2c(c1)C(c1cccs1)=NNC(c1cccnc1)=N2	29µM	–	–	–	–	–	–	–	22µM
COc1ccc(CCC(=O)OCC(=O)c2cccc(Br)c2)cc1OC	·	·	·	·	–	·	·	·	·
CCOC(=O)C1=C(O)/C(=C/c2ccc(OCC(=O)O)c(OCC)c2)SC1=Nc1ccc(OC)cc1	46µM	–	–	–	–	–	–	50µM	?
CCOc1ccc(NC(=O)c2c[nH]n3c(=O)cc(C4CCN(C(=O)OC(C)(C)C)CC4)nc23)cc1	52µM	–	–	–	–	–	–	50µM	25µM
CCCNC(=O)COc1ccccc1NC(C)=O	·	·	·	·	–	·	·	·	·
O=S1(=O)CCN(C2CCCCC2)c2c(F)nc(N3CCOCC3)c(F)c21	·	·	·	·	–	·	·	·	·
O=C(NCCN1CCOCC1)c1ccc2c(c1)N(Cc1c(F)cccc1Cl)C(=O)c1ccccc1S2	–	–	–	–	–	–	·	·	·
CN1CCN(C2=C(Cl)C(=O)c3ccccc3C2=O)CC1	–	–	–	·	–	?	·	·	·
CC(C)c1nc(N2CCN(C(=O)c3ccco3)CC2)c(C#N)c2c1COC(C)(C)C2	21µM	–	–	·	–	–	–	–	20µM
O=[N+]([O-])/C(=C(\Sc1ccc(Cl)cc1)c1ccccc1)c1ccccc1	·	·	·	·	–	·	·	·	·
O=C1CCSC2(C(=O)N(Cc3ccc(F)cc3)c3ccccc32)N1c1ccc(F)c(F)c1 (stereo not given)	40µM	–	–	·	–	–	–	–	14µM
CSC1=C(C#N)C(c2ccccc2C)C(C#N)=C(N)N1 (stereo not given)	?	–	–	–	-36	50µM	–	–	45µM
C=C(C)Cc1c(C)c(C#N)c2nc3ccccc3n2c1N1CCCCC1	?	–	–	–	–	–	–	–	14µM
Cc1ccc(C)c(N(C(=O)c2ccco2)C(C(=O)NC2CCCC2)c2ccco2)c1 (stereo not given)	46µM	–	–	·	–	–	–	–	20µM
c1cn2cc(-c3ccc4c(c3)OCO4)nc2s1	23µM	·	–	–	–	–	–	–	50µM
Cc1cccc(NC(=O)/C(C#N)=C\c2cccnc2)c1	–	–	–	–	–	–	·	·	·
O=C(NC1CCCCC1)N(Cc1ccc(F)cc1)Cc1nc2ccccc2c(=O)[nH]1	?	–	–	–	–	–	–	–	28µM
CCC(C)NC(=O)CSC1=Nc2ccccc2C2=NC(CC(=O)NCc3ccccc3)C(=O)N12 (stereo not given)	–	?	–	–	–	–	·	·	·
SMILES	IDH1 R132H inh	GLS inhibitor	TrxR1 substrate	PKM2 activator	LDHA block	rTrxR1 inhibitor	Resorufin autofl	WT IDH1 inh	mIDH1 confirm
NC(=O)c1ccsc1NC(=O)CCS(=O)(=O)c1ccccc1	–	–	–	–	–	–	·	·	·
CCC(=O)N1c2ccccc2NC2=C(C(=O)CC(C)(C)C2)C1c1ccc(OC)c(OC)c1 (stereo not given)	·	·	·	·	–	·	·	·	·
CCc1ccc(NCc2cc(=O)n3[nH]c(-c4ccccc4)nc3n2)cc1	·	·	·	·	–	·	·	·	·
Cc1cc(C(C)(C)C)oc1C(=O)N1CCN(C(=O)c2oc(C(C)(C)C)cc2C)CC1	40µM	–	–	–	–	–	–	?	14µM
CCCCOc1ccc(SCCCN2CCOCC2)cc1	–	–	–	·	–	–	·	·	·
COc1ccc(/C=C2/C=Cc3ccccc32)cc1	·	·	–	·	–	–	·	·	·
CCNC(=O)NC(=O)CSc1cc(C)c2ccccc2n1	·	·	·	·	–	·	·	·	·
COC(=O)c1nc2ccccc2nc1N1CCN(Cc2ccccc2)CC1	·	·	·	·	–	·	·	·	·
COc1c(OC(C)=O)ccc(/C=C/c2ccc3ccccc3n2)c1[N+](=O)[O-]	?	–	–	–	–	–	–	–	32µM
CN(Cc1ccc(C(=O)NCC(F)(F)F)cc1)C(=O)C1CCN(C(=O)C2CC2)CC1	·	·	·	·	–	·	·	·	·
COc1ccc(CNC(=O)CSc2nc3ccccc3nc2N2CCCCC2)cc1	·	·	·	·	–	·	·	·	·
CC(C)c1nc(N2CCN(C(=O)c3ccccc3)CC2)c(C#N)c2c1COC(C)(C)C2	?	–	–	–	–	–	–	–	22µM
CC(CCc1ccccc1)NC(=O)CSc1c2c(nc3ccc(Cl)cc13)CCCC2 (stereo not given)	·	·	·	·	–	·	·	·	·
O=C(Nc1ccc2oc(=O)ccc2c1)c1ccccc1	·	·	·	·	–	·	·	·	·
CC(=O)c1ccc(NS(=O)(=O)c2cccc(S(=O)(=O)c3ccc(Cl)cc3)c2)cc1	?	–	–	·	–	–	–	–	45µM
CN(C)Cc1c(C(=O)N/N=C/c2ccccc2OCc2c(F)cccc2Cl)nnn1-c1nonc1N	37µM	–	–	–	–	–	–	–	7.1µM
Oc1ccc[n+](CC(O)c2ccccc2)c1 (stereo not given)	–	–	–	·	–	–	·	·	·
